This note sets out measurements from PubChem BioAssay.

Each structure is given as a SMILES string. Results filed as inconclusive are left out. Active and inactive are the calls of the source.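 Rule for the calls, unless noted: active = viability at or below 27.92% in each of two runs, the all-compound median minus 4 SD; inconclusive = no clear call, values can overlap the other calls; inactive = the rest.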

In general, viability refers to a read-out of living cells in per cent, often relative to untreated cells. The inhibition is the drop in the measured response relative to a control, in per cent.

Experiment [1] can be described thus: reducers of endogenous Her2 protein level, primary screen, SKBR3 breast tumor cells, AlphaScreen, ATP viability (AID 461;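 active = Her2 level under about 52% in both replicate screens, with viability over 70% of control, limit read from the data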;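 for Her2 level: lower value means less Her2 protein in the cells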;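 for viability: percent of carrier control wells set as 100% viability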). As to conditions: 18-24 h, measured here: SKBR3 viability, ATP luminescence, at 10 µM.
Experiment [2] deals with Receptor tyrosine-protein kinase erbB-2 (Homo sapiens) (UniProt P04626). The experiment is described as above. As to conditions: 18-24 h, at 10 µM, stronger effect = lower value.
Receptor tyrosine-protein kinase erbB-2 (Homo sapiens), sequence (P04626 whole entry, looked up): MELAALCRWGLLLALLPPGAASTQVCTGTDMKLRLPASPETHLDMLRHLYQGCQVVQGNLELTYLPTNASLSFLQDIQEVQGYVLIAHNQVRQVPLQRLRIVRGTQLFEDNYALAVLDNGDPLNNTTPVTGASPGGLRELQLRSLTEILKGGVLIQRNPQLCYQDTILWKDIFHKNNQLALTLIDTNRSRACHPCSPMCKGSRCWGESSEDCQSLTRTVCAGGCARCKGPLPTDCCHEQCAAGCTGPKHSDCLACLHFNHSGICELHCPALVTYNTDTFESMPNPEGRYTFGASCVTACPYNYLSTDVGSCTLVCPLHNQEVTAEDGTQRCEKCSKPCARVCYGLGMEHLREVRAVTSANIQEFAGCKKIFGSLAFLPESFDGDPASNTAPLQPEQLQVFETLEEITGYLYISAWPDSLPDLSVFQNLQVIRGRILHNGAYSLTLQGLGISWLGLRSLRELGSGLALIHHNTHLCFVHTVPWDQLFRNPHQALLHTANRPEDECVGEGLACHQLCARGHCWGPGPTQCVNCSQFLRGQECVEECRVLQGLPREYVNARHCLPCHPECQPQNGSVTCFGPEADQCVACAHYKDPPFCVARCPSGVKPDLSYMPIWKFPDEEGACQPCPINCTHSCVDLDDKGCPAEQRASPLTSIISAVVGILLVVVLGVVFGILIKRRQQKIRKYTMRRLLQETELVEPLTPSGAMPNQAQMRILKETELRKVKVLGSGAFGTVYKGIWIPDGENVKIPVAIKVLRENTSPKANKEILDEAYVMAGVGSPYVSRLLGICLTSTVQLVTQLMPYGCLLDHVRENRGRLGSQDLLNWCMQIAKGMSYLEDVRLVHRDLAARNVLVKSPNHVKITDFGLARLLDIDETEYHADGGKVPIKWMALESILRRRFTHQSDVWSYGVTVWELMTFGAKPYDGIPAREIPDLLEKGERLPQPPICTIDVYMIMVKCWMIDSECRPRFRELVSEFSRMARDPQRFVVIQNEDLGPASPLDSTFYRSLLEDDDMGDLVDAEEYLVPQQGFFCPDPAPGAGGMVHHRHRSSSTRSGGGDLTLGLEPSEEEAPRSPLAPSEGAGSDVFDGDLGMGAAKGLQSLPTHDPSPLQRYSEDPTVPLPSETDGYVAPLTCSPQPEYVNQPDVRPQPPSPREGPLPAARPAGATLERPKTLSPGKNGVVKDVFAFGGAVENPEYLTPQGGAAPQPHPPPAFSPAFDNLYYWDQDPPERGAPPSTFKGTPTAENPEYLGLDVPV
Experiment [3] can be described thus: SK-BR-3 cell growth inhibitors, pilot screen, 24 h, human (AID 572;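 active = viability at or below 10% of carrier control in both of two separate runs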;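 note: compound exposure lasted between 18 and 24 h rather than exactly 24 h; 100% = carrier-treated control wells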). The following applies: SK-BR-3 viability, CellTiter-Glo luminescence, at 10 µM, stronger effect = lower value. (ATP-based viability assays read luminescence as a measure of living cells.)
A short description of experiment [4]: HUVEC growth inhibition – cell-based, human, primary screen (AID 575;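 active = viability at or below 30% in both replicate assays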;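 note: 100% = median of untreated cell wells with 0.1% DMSO on each plate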). The following applies: HUVEC proliferation, CellTiter-Glo luminescence, 72 h; at 10 µM; stronger effect = lower value.
A short description of experiment [5]: growth inhibitors of H69AR lung tumor, primary screen, human, duplicate replicates (AID 580;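 active = viability at or under a set limit in both replicates, limit being median viability minus 3 SD, cut at about 48% in these data, passing the limit was not always enough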;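 note: 100% = mean luminescence of untreated wells and 0% = no signal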). As to conditions: H69AR lung tumor cells viability, ATP luminescence, 72 h; at 10 µM; stronger effect = lower value.
Experiment [6] is described as follows: reversal of MRP1-mediated doxorubicin resistance, pilot screen, H69AR cells, doxorubicin co-treatment (AID 601;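 active = viability loss from added drug above about 55%, and viability with drug at most 40%, in both replicates, limit read from the data, passing the limit was not always enough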). As to conditions: CellTiter-Glo, 72 h, at 10 µM; for differential viability (reversal): stronger effect = higher value.
A short description of experiment [7]: 384-well plate pilot, post-Golgi transport modulator project, inhibition of yeast transport mutant growth (AID 636; in the data active = inhibition above about 31%). As to conditions: absorbance 615 nm, about 18 h, stronger effect = higher value.
Experiment [8] in a line: growth suppression of yeast trafficking mutant, preliminary HTS, modulators of trafficking downstream of Golgi apparatus project, 1536-format plate, OD 615 nm (AID 637; in the data active = inhibition above about 30%). The following applies: yeast transport mutant growth, absorbance 615 nm, 18 h; stronger effect = higher value.
Experiment [9] is described as follows: OD615 S. cerevisiae growth inhibition, permissive medium, pilot counter-assay, permissive growth control for S. cerevisiae lifespan shortening project (AID 705;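 active = growth inhibition above 25% in both replicates, a cutoff set 3 SD above the mean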). As to conditions: OD615, 24 h, at 10 µM, stronger effect = higher value.
The nature of experiment [10]: Restrictive medium S. cerevisiae growth inhibition, OD615, pilot screen of yeast lifespan reduction project, restrictive growth control (AID 706;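 active = growth inhibition above a set limit, 3 SD over mean compound inhibition, in both replicates, cut at about 43% in these data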;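 note: modified DeaD lifespan yeast strain shifted to restrictive glucose medium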). The following applies: OD615, 48 h, at 10 µM, stronger effect = higher value.
Experiment [11] is described as follows: viability gain of MRP-1-high H69AR cells under doxorubicin, pilot screen, MRP-1 activator project, CellTiter-Glo, duplicate (AID 807;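 active = viability increase at or above a cutoff of the median across tested compounds plus 3 SD, cut at about 8.5% in these data, passing the limit was not always enough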;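 note: compound pretreatment 18-22 h then 72 h combined with doxorubicin; 0% = doxorubicin alone and 100% = vehicle without doxorubicin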). The following applies: H69AR viability with doxorubicin, CellTiter-Glo luminescence; at 10 µM; stronger effect = higher value.
Experiment [12] in a line: growth suppression of beta-catenin knockout HCT116, pilot screen, human colon tumor cells (AID 823;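 active = cell viability at or below a set limit in both duplicate runs, the limit being the all-compound median minus 4 SD, cut at about 23% in these data, passing the limit was not always enough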;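 note: 0% = wells killed by 20 µM Hyamine and 100% = untreated DMSO cell wells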). The following applies: CellTiter-Glo, 60 h, at 10 µM, stronger effect = lower value.
Experiment [13] can be described thus: growth suppression of PTEN-deleted HCT116, pilot screen, cell-based, HCT116 clonal line, CellTiter-Glo (AID 824).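 Note: 0% = 20 µM Hyamine control and 100% = vehicle cell control.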 As to conditions: 60 h, at 10 µM, stronger effect = lower value.
Experiment [14] can be described thus: inhibitors of the yeast RAM network, pilot screen, dse1pr::URA3 reporter, 5-FOA selection (AID 869;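 active = inhibition over a set limit, the all-compound mean plus 3 SD, in both replicate runs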;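 note: 0% = DMSO wells with no growth and 100% = 10 µM 1-NA-PP1 with full growth; RAM network block rescues cells from 5-FOA so hits raise OD615 growth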). As to conditions: S. cerevisiae dse1pr::URA3 5-FOA growth, OD615, 2 d; at 10 µM; stronger effect = higher value; strain carries analog-sensitive mutant Cbk1 kinase.
Experiment [15] in a line: RAM signaling pathway blockade in yeast – S. cerevisiae, Pdr1DBD-CYC8 efflux-inhibited sensitized strain, primary screen (AID 1298;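 active = RAM network inhibition above 8.4% in each of two replicates, 3 SD over the compound average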;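 note: 0% = DMSO untreated cells without growth and 100% = 10 µM 1-NA-PP1 full growth; higher means more yeast growth rescued from 5-FOA killing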). As to conditions: S. cerevisiae cbk1-as DSE1-URA3 strain, 5-FOA growth OD615, 2 d; at 50 µM; stronger effect = higher value.
Where [16] appears, read: H69AR cells + 2 uM doxorubicin, measured here: viability with 2 uM doxorubicin, stronger effect = lower value.
The mark [17] stands for this setting: H69AR cells, compound alone cytotoxicity.

`CCOc1ccc(-c2nnc(SCC(=O)N3CCN(c4ccccc4)CC3)o2)cc1`: the viability in experiment [1] is 103%; in experiment [3], 103% (inactive); in experiment [4] it was 99.5% (inactive); in [5], 86.5% (inactive); in experiment [6] (setting [16]), 88.5%; in [6] (setting [17]), 86.5%. For the same compound, the viability in experiment [12] was 102% (inactive); in experiment [13], 97.3% (inactive). The Her2 level in experiment [2] was 96% (inactive). In addition, the differential viability (reversal) in [6] (H69AR cells + 2 uM doxorubicin) was -2.04% (inactive). The inhibition was -3.73% (inactive) in [7], -3.28% (inactive) in experiment [8] and 2.71% (inactive) in experiment [14]. The growth inhibition is -3.14% (inactive) in [9] and 2.85% (inactive) in experiment [10]. In experiment [11], the viability increase is -0.66% (inactive). In addition, in experiment [15], the RAM network inhibition was 3.72% (inactive).
On to `Cc1nnc(SCC(=O)NCc2ccccc2)s1`, for which the viability in experiment [1] is 97.5%; in experiment [3] it was 97.5% (inactive); in [4] it was 81.2% (inactive); in experiment [5] it was 101% (inactive); in experiment [6] (setting [16]), 99.3%; in experiment [6] (setting [17]), 101%. Besides, the viability in experiment [12] was 101% (inactive); in [13], 102% (inactive). The Her2 level in [2] is 110% (inactive). Also, the differential viability (reversal) in experiment [6] (H69AR cells + 2 uM doxorubicin) is 1.61% (inactive). Further, the inhibition in [7] was -1.43% (inactive); in [8], -2% (inactive); in [14], 0.99% (inactive). For the same compound, the growth inhibition in experiment [9] and in experiment [10] was -11.3% (inactive) throughout. In addition, in [11], the viability increase was -1.46% (inactive). Moreover, in [15], the RAM network inhibition was 4.69% (inactive).
On to `CCN(CC)C(=O)COc1ccc2oc(C)c(C(=O)OC(C)C)c2c1`, for which the viability was 83% in experiment [1]; 83% (inactive) in experiment [3]; 91.4% (inactive) in experiment [4]; 74.1% (inactive) in experiment [5]; 78.8% in experiment [6] (setting [16]); 74.1% in [6] (setting [17]). Further, the viability in experiment [12] is 84.2% (inactive); in experiment [13], 84.8% (inactive). Moreover, the Her2 level in experiment [2] is 104% (inactive). Also, the differential viability (reversal) in experiment [6] (H69AR cells + 2 uM doxorubicin) is -4.69% (inactive). Besides, the inhibition in [7] is -1.69% (inactive); in experiment [8] it was -6% (inactive); in [14], 1.08% (inactive). The growth inhibition in experiment [9] is -11.4% (inactive); in [10], -9.19% (inactive). For the same compound, in experiment [11], the viability increase is -6.09% (inactive). In addition, the RAM network inhibition in experiment [15] was 7.42% (inactive).
With `CCCCOCCCNC(=O)c1ccc(NC(C)=O)cc1`, the viability in experiment [1] is 108%; in experiment [3], 108% (inactive); in [4] it was 86.3% (inactive); in [5], 96.6% (inactive); in experiment [6] (setting [16]), 86.6%; in experiment [6] (setting [17]) it was 96.6%. For the same compound, the viability in [12] is 104% (inactive); in experiment [13], 97.4% (inactive). Further, the Her2 level in [2] was 133% (inactive). Further, the differential viability (reversal) in [6] (H69AR cells + 2 uM doxorubicin) was 10% (inactive). Also, the inhibition was 1.04% (inactive) in experiment [7], -10.7% (inactive) in experiment [8] and 1.42% (inactive) in experiment [14]. Besides, the growth inhibition in experiment [9] is -9.19% (inactive); in experiment [10], -26.5% (inactive). The viability increase in experiment [11] is 0.09% (inactive). Besides, the RAM network inhibition in experiment [15] was -0.63% (inactive).
In the case of `CC(Oc1ccccc1)C(=O)NC1CC(C)(C)NC(C)(C)C1` (stereo not given), the viability in experiment [1] is 92%; in experiment [3], 92% (inactive); in experiment [4], 79.8% (inactive); in experiment [5] it was 94% (inactive); in experiment [6] (setting [16]), 91%; in experiment [6] (setting [17]) it was 94%. In addition, the viability in experiment [12] is 97.1% (inactive); in experiment [13], 96.9% (inactive). The Her2 level in [2] was 92.5% (inactive). Also, the differential viability (reversal) in [6] (H69AR cells + 2 uM doxorubicin) is 2.97% (inactive). Besides, the inhibition in [7] is -2.69% (inactive); in experiment [8] it was -1% (inactive); in [14], -0.135% (inactive). The growth inhibition in experiment [9] was -11.8% (inactive); in experiment [10], -2.76% (inactive). In addition, in experiment [11], the viability increase was -3.63% (inactive). Besides, the RAM network inhibition in experiment [15] was 2.18% (inactive).
